From PubChem BioAssay (NCI) come the findings set out here.

Values joined by “and” are separate entries in the source; they are usually repeats but may differ in a detail not shown here. Equal values may be shown once. This is part of a sample that, as a whole, favours compounds with a hit. Of some 83,000 tested, about 20% had one in any assay.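 Percent growth is the endpoint: 0 to 100 indicates growth inhibition (40 means 60% inhibition), 0 means no net growth, and negative values indicate cell death.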 Active and inactive are the calls of the source. How the source made its calls: active means growth percent below 10; inactive means the rest.

The test system of this assay is T-47D breast. Briefly: NCI-60 one-dose screen, 48 h (100 = growth as untreated, 0 = no growth, -100 = all killed). The following applies: 10 µM unless noted.
For `O=C(CSc1nnc(-c2ccc(-c3nc4ccc(Cl)cc4[nH]3)cc2)o1)Nc1ccc(Cl)cc1`, the growth was 47.5% (inactive).
As to `COc1ccc(-n2c(NC(=O)N3CCN(C)CC3)c(C#N)c3ccccc32)cc1`, the growth is 55.2% (inactive).
Then `N#Cc1c(NC(=O)N2CCOCC2)n(-c2ccc(OC(F)(F)F)cc2)c2cc(F)ccc12`, with 77.4% (inactive).
Take `COc1ccc(-c2nc3ccccc3n2CC(=O)N=Nc2c(O)[nH]c3ccc(Br)cc23)cc1`: the growth is 90.9% (inactive).
As to `O=C1Nc2ccccc2/C1=C/C(=O)c1cc2ccccc2oc1=O`, the growth was 83.2% (inactive).
Under `COc1sc(/C=N/NC(=O)c2[nH]c3ccc(Br)cc3c2-c2ccccc2)cc1Br` stands 62% (inactive); under `CSc1ccc(OCc2nc3ccccc3n2-c2cccc(NS(C)(=O)=O)c2)cc1`, 99.4% (inactive) and 78.4% (inactive).
Regarding `O=C(NNC(=O)c1ccc(OCc2nc3ccc(Cl)cc3[nH]2)cc1)Nc1ccc(Cl)c(Cl)c1`, the growth is -1.89% (active).
`COc1cc(C2CC(c3ccc(F)cc3)=Nc3c(N)nc(N)nc3N2)ccc1Oc1nc(Nc2ccc(F)cc2)nc(N(C)C)n1` (stereo not drawn): the growth is 65.7% (inactive).
As to `NC1(c2ccc(-c3ccc4ncnc(NCc5ccccc5)c4c3)cn2)COC1`, the growth was 108% (inactive) and 107% (inactive).
Take `C#CCN(C)CCCOc1ccc(N(CC)C(=O)c2cc(C(C)C)c(O)cc2O)cc1Cl`: the growth is 10.1% (inactive).
Then `C#CCCCNCCNc1ccnc2cc(Cl)ccc12`, with 71% (inactive).
Then `COc1cc(CNC(=O)C[C@H](C)CCC=C(C)C)ccc1OCc1cn(-c2ccccc2F)nn1`, with 60.6% (inactive).
